Here are results for 25 molecules from the supplement of paper PMC6658780.

Counter-ions that a name gives are not always drawn. ± gives the standard deviation of the averaged measurements.

In test [1] the test system is Klebsiella pneumoniae KPC-119. Put plainly: percent growth inhibition of drug alone vs DMSO control; higher = more growth inhibition. Particulars: antibiotic (0.125x MIC): none (0.1% DMSO).
Test [2] concerns Klebsiella pneumoniae NCTC-13439. Described as above. The settings on record: antibiotic (0.125x MIC): none (0.1% DMSO).
For test [3], the system named is Klebsiella pneumoniae KPC-119. The test can be described thus: percent growth inhibition of drug + antibiotic vs DMSO control; higher = more growth inhibition.
Test [4] has as its system Klebsiella pneumoniae NCTC-13439. The description is as above.
The subject of test [5] is Escherichia coli ATCC BAA-2469. The test is described as above. The settings on record: antibiotic (0.125x MIC): gentamicin; 7 µM. The method, then:
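Prestwick drugs tested at 20 uM and 7 uM with an antibiotic at 0.125x MIC (16 mg/L when MIC >128 mg/L) against E. coli ATCC BAA-2469 (NDM-1) in CAMHB, 384-well plates, duplicate runs. Percent growth inhibition was computed from OD600 (24 h minus 0 h) relative to DMSO wells. Drug + DMSO-only wells are also given. […]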

The mark [6] stands for this setting: antibiotic (0.125x MIC): gentamicin, 7 µM.
[7] abbreviates: antibiotic (0.125x MIC): gentamicin, 20 µM.
Setting [8] is: antibiotic (0.125x MIC): meropenem, 7 µM.
[9] abbreviates: antibiotic (0.125x MIC): meropenem, 20 µM.
Setting [10] is: antibiotic (0.125x MIC): ciprofloxacin, 7 µM.
Setting [11] is: antibiotic (0.125x MIC): ciprofloxacin, 20 µM.
The mark [12] stands for this setting: antibiotic (0.125x MIC): tigecycline, 7 µM.
The mark [13] stands for this setting: antibiotic (0.125x MIC): colistin, 7 µM.
Where [14] appears, read: antibiotic (0.125x MIC): colistin, 20 µM.

With `O=C(O)c1cn(-c2ccc(F)cc2)c2cc(N3CCNCC3)c(F)cc2c1=O` [Sarafloxacin], the “percent growth inhibition of drug alone” value in test [1] (7 µM) worked out at 56.9 ± 1.9%; in test [1] (20 µM), 98.9 ± 1.1%; in test [2] (7 µM), 19.6 ± 1.8%; in test [2] (20 µM) it was 98.4 ± 1.6%. The percent growth inhibition in test [3] (setting [6]) is 99.81 ± 0.1%; in test [3] (setting [7]) it was 99.82 ± 0.22%; in test [3] (setting [8]), 99.613 ± 0.042%; in test [3] (setting [9]), 83.6 ± 19%; in test [4] (setting [10]), 59.24 ± 0.15%; in test [4] (setting [11]), 99.59 ± 0.23%. Besides, the percent growth inhibition in test [4] (setting [12]) turned out to be 50 ± 14%; in test [4] (antibiotic (0.125x MIC): tigecycline, 20 µM) it was 99.57 ± 0.39%.

`CCOC(=O)c1ccc(OC(=O)CCCCCNC(=N)N)cc1` [Gabexate mesilate]: the percent growth inhibition in test [5] amounted to 4.82 ± 3.7%.

For the molecule `O=C1OCCN1/N=C/c1ccc([N+](=O)[O-])o1` [Furazolidone], the “percent growth inhibition of drug alone” value came to 18.3 ± 1.2% in test [1] (7 µM), 39.8 ± 1.6% in test [1] (20 µM), 17.5 ± 3% in test [2] (7 µM) and 49.8 ± 1.5% in test [2] (20 µM). For the same molecule, the percent growth inhibition in test [3] (setting [13]) came out at 96.1 ± 7%; in test [3] (setting [14]), 99.62 ± 0.88%; in test [3] (setting [6]), 17.8 ± 1.7%; in test [3] (setting [7]), 99.78 ± 0.13%; in test [4] (setting [10]), 17 ± 1.2%; in test [4] (setting [11]), 99.97 ± 0.19%. Moreover, in test [4] (setting [12]), the percent growth inhibition worked out at 26.3 ± 2.4%.

In the case of `CCN(CC)CCNC(=O)c1cc(Br)c(N)cc1OC` [Bromopride], the percent growth inhibition in test [5] is 1.42 ± 2.4%.

`Oc1c(Cl)cc(Cl)c(Cl)c1Cc1c(O)c(Cl)cc(Cl)c1Cl` [Hexachlorophene]: the entries for the “percent growth inhibition of drug alone” value in test [1] (7 µM) and in test [1] (20 µM) were 0.779 ± 4.2% and 18.8 ± 7.5%, respectively. Moreover, the percent growth inhibition in test [3] (setting [13]) was determined as 4.52 ± 2.5%.

With `CC(C)NCC(O)c1ccc(O)c(O)c1` (single isomer, unassigned; (-)) [(-)-Isoproterenol hydrochloride], the figures for the “percent growth inhibition of drug alone” value in test [1] (7 µM) and in test [1] (20 µM) were 0.335 ± 1.6% and 1.39 ± 1.6%, respectively. For the same molecule, the percent growth inhibition in test [3] (setting [14]) turned out to be 0.725 ± 1.5%.

As for `O=c1[nH]c(=O)n([C@H]2C[C@H](O)[C@@H](CO)O2)cc1F` [Floxuridine], the “percent growth inhibition of drug alone” value in test [1] (7 µM) came to 34.2 ± 2.8%; in test [1] (20 µM) it was 92.8 ± 5.4%; in test [2] (7 µM), 43.4 ± 0.88%; in test [2] (20 µM), 99.63 ± 0.17%. Also, the percent growth inhibition in test [3] (setting [14]) was 98.9 ± 1.5%; in test [3] (setting [8]), 89.6 ± 10%; in test [3] (setting [9]), 98.5 ± 1.4%; in test [4] (setting [10]), 64.6 ± 15%; in test [4] (setting [11]) it was 99.05 ± 0.42%.

As for `NC[C@@H]1O[C@H](O[C@H]2[C@@H](O)[C@H](O[C@@H]3[C@@H](O)[C@H](N)C[C@H](N)[C@H]3O[C@H]3O[C@H](CO)[C@@H](O)[C@H](O)[C@H]3N)O[C@@H]2CO)[C@H](N)[C@@H](O)[C@@H]1O` [Paromomycin sulfate], the “percent growth inhibition of drug alone” value in test [1] (7 µM) was -0.033 ± 0.073%; in test [1] (20 µM), 41.3 ± 0.58%; in test [2] (7 µM) it was 11.4 ± 2.6%; in test [2] (20 µM), 43.7 ± 12%. In addition, the percent growth inhibition is 12.7 ± 6.7% in test [3] (setting [13]), 8.59 ± 1.5% in test [3] (setting [6]) and 6.3 ± 3% in test [4] (setting [12]).

`CC(C)NC[C@H](O)COc1ccc(CC(N)=O)cc1` [(S)-(-)-Atenolol]: the “percent growth inhibition of drug alone” value in test [1] (7 µM) is 0.932 ± 4.5%; in test [1] (20 µM), -0.0403 ± 1.4%. Moreover, the percent growth inhibition in test [3] (setting [14]) is -1.42 ± 6%.

On to `CCN1CCC[C@H]1CNC(=O)c1c(O)c(Cl)cc(Cl)c1OC` [Raclopride], for which the “percent growth inhibition of drug alone” value is -0.791 ± 2.4% in test [1] (7 µM) and 0.378 ± 5.2% in test [1] (20 µM). Also, the percent growth inhibition in test [3] (setting [14]) is -4.39 ± 0.64%.

`CCN(CC)CCOC(=O)C1(C2CCCCC2)CCCCC1` [Dicyclomine hydrochloride]: the “percent growth inhibition of drug alone” value in test [1] (7 µM) was determined as 0.63 ± 2%; in test [1] (20 µM), 2.04 ± 2.2%. Further, the percent growth inhibition in test [3] (setting [14]) was -2.28 ± 7.1%.

Regarding `CN(C)CCCN1c2ccccc2Sc2ccc(Cl)cc21` [Chlorpromazine hydrochloride], the “percent growth inhibition of drug alone” value is -3.83 ± 2.6% in test [1] (7 µM) and -3.58 ± 1.3% in test [1] (20 µM). The percent growth inhibition in test [3] (setting [13]) is 41.9 ± 12%; in test [3] (setting [14]), 2.49 ± 2.4%.

With `CC1CCc2cc(F)cc3c(=O)c(C(=O)O)cn1c23` (stereo not given) [Flumequine], the results for the “percent growth inhibition of drug alone” value in test [1] (7 µM) and in test [1] (20 µM) were 15.15 ± 0.074% and 65.7 ± 2.7%, respectively. For the same molecule, the percent growth inhibition was found to be 88.42 ± 0.76% in test [3] (setting [13]) and 95.6 ± 2.3% in test [3] (setting [14]).

Consider `CCn1cc(C(=O)O)c(=O)c2cc(F)c(N3CCN(C)CC3)cc21` [Pefloxacine], for which the “percent growth inhibition of drug alone” value in test [1] (7 µM) was 12.5 ± 1.1%; in test [1] (20 µM), 51.2 ± 3.2%. The percent growth inhibition in test [3] (setting [6]) was found to be 11.4 ± 19%.

Consider `CN(C)CCOC(c1ccc(Cl)cc1)c1ccccn1` (stereo not given) [Carbinoxamine maleate salt], for which the entries for the “percent growth inhibition of drug alone” value in test [1] (7 µM) and in test [1] (20 µM) were -6.88 ± 0.94% and -3.08 ± 0.79%, respectively. In addition, the percent growth inhibition in test [3] (setting [14]) is -10.7 ± 4.1%.

For the molecule `COc1cccc2c1C(=O)c1c(O)c3c(c(O)c1C2=O)C[C@@](O)(C(=O)CO)C[C@@H]3O[C@H]1C[C@H](N)[C@@H](O)[C@H](C)O1` [Epirubicin hydrochloride], the “percent growth inhibition of drug alone” value in test [1] (7 µM) was -1.63 ± 2.7%; in test [1] (20 µM), -0.106 ± 4.7%. Besides, the percent growth inhibition in test [3] (setting [13]) was -0.818 ± 0.78%.

With `CO/N=C(\C(=O)N[C@@H]1C(=O)N2C(C(=O)O)=C(COC(C)=O)CS[C@H]12)c1csc(N)n1` [Cefotaxime sodium salt], the “percent growth inhibition of drug alone” value in test [1] (7 µM) came out at 4.98 ± 2%; in test [1] (20 µM) it was 37.8 ± 0.86%. In test [3] (setting [6]), the percent growth inhibition came to 29.3 ± 2.3%.

As to `CC(C)(C)CC(C)(C)c1ccc(OCCOCC[N+](C)(C)Cc2ccccc2)cc1` [Benzethonium chloride], the “percent growth inhibition of drug alone” value in test [1] (7 µM) came to 2.21 ± 0.87%; in test [1] (20 µM) it was 2.03 ± 2.5%. In addition, the percent growth inhibition in test [3] (setting [13]) was 4.69 ± 10%; in test [3] (setting [14]), 97.15 ± 0.41%.

In the case of `CO[C@@H]1[C@@H](OC(N)=O)[C@@H](O)[C@H](Oc2ccc3c(O)c(NC(=O)c4ccc(O)c(CC=C(C)C)c4)c(=O)oc3c2C)OC1(C)C` [Novobiocin sodium salt], the “percent growth inhibition of drug alone” value in test [1] (7 µM) worked out at 0.874 ± 4.5%; in test [1] (20 µM) it was 5.13 ± 1.4%. In addition, the percent growth inhibition in test [3] (setting [13]) was found to be 34.1 ± 0.68%; in test [3] (setting [14]), 98.55 ± 0.69%.

Regarding `CCCCCCCCNC(C)C(O)c1ccc(SC(C)C)cc1` (stereo not given) [Suloctidil], the “percent growth inhibition of drug alone” value was -1.6 ± 0.96% in test [1] (7 µM) and -1.21 ± 1.4% in test [1] (20 µM). Moreover, the results for the percent growth inhibition in test [3] (setting [13]) and in test [3] (setting [14]) were 3.9 ± 5.4% and 94.63 ± 0.84%, respectively.

For `CCCCOC(=O)c1ccc(N)cc1` [Butamben], the results for the “percent growth inhibition of drug alone” value in test [1] (7 µM) and in test [1] (20 µM) were -0.672 ± 3.4% and -0.688 ± 0.36%, respectively. The percent growth inhibition in test [3] (setting [14]) was found to be 3.33 ± 3%.

In the case of `CC[C@H]1OC(=O)[C@H](C)[C@@H](O[C@H]2C[C@@](C)(OC)[C@@H](O)[C@H](C)O2)[C@H](C)[C@@H](O[C@@H]2O[C@H](C)C[C@H](N(C)C)[C@H]2O)[C@](C)(OC)C[C@@H](C)C(=O)[C@H](C)[C@@H](O)[C@]1(C)O` [Clarithromycin], the “percent growth inhibition of drug alone” value in test [1] (7 µM) was found to be 0.744 ± 2.4%; in test [1] (20 µM), 3.19 ± 2.3%. The percent growth inhibition in test [3] (setting [14]) came to 3.22 ± 2.8%.

Take `CC1CCc2c(N3CCC(O)CC3)c(F)cc3c(=O)c(C(=O)O)cn1c23` (stereo not given) [Nadifloxacin]: the “percent growth inhibition of drug alone” value in test [1] (7 µM) came out at 6.2 ± 4.4%; in test [1] (20 µM), 36 ± 4.7%. Further, the values for the percent growth inhibition in test [3] (setting [13]) and in test [3] (setting [14]) were 82.4 ± 20% and 98.1 ± 1.5%, respectively.

`C[C@H]1c2cccc(O)c2C(=O)C2=C(O)[C@]3(O)C(=O)C(C(N)=O)=C(O)[C@@H](N(C)C)[C@@H]3[C@@H](O)[C@@H]21` [Doxycycline hydrochloride]: the “percent growth inhibition of drug alone” value in test [1] (7 µM) stood at 15.8 ± 3%; in test [1] (20 µM), 35.7 ± 5.2%. For the same molecule, the percent growth inhibition in test [3] (setting [13]) was 42.8 ± 2.2%; in test [3] (setting [14]), 91.4 ± 2.1%.

On to `COc1cnc(NS(=O)(=O)c2ccc(N)cc2)nc1` [Sulfameter], for which the figures for the “percent growth inhibition of drug alone” value in test [1] (7 µM) and in test [1] (20 µM) were -1.55 ± 2.6% and -0.515 ± 1.5%, respectively. Moreover, in test [3] (setting [14]), the percent growth inhibition was -5.03 ± 15%.
